Measurements taken from PubChem BioAssay AID1159580 (chemical genetic matrix, 2015).
Screen size: about 5,500 compounds; about 2,000 (36%) were called active. Another 18% or so got no clear call; they are omitted. No stated cut-off is given here; in the data, active means normalized growth mostly below about 0.91 (no sharp cut-off); inconclusive means no clear call, values can overlap the other calls; inactive means mostly above about 0.92. The list shows a part of the results.

Experiment: chemical genetic growth profiling, strain panel (AID 1159580);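 further: tested at 20 µM; growth read once vehicle control cultures reached saturation at 30 °C; 1 = growth at the plate median or of vehicle wells; lower values mean less growth of the strain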
Settings: S. cerevisiae deletion strains, growth OD
[1] = locus YAL013W, strain DEP1, hits give low values
[2] = locus YBR229C, strain ROT2, hits give low values
[3] = locus YDL101C, strain DUN1, hits give low values
[4] = locus YDL134C, strain PPH21, hits give low values
[5] = locus YDR150W, strain NUM1, hits give low values
[6] = locus YEL061C, strain CIN8, hits give low values
[7] = locus YGR078C, strain PAC10, hits give low values
[8] = locus YGR229C, strain SMI1, hits give low values
[9] = locus YHR030C, strain SLT2, hits give low values
[10] = locus YHR087W, strain rtc3, hits give low values
[11] = locus YJL187C, strain SWE1, hits give low values
[12] = locus YJR043C, strain POL32, hits give low values
[13] = locus YJR075W, strain HOC1, hits give low values
[14] = locus YLR039C, strain RIC1, hits give low values
[15] = locus YLR058C, strain SHM2 (second series), hits give low values
[16] = locus YLR085C, strain ARP6, hits give low values
[17] = locus YLR262C, strain YPT6, hits give low values
[18] = locus YML094W, strain GIM5, hits give low values
[19] = locus YMR219W, strain ESC1, hits give low values
[20] = locus YMR263W, strain SAP30, hits give low values
[21] = locus YNL153C, strain GIM3, hits give low values
[22] = locus YNL298W, strain CLA4 (second series), hits give low values
[23] = locus YNL322C, strain KRE1, hits give low values
[24] = locus YNR030W, strain Alg12, hits give low values
[25] = locus YPL055C, strain LGE1, hits give low values
[26] = locus YPL241C, strain CIN2, hits give low values
[27] = locus YPR135W, strain CTF4, hits give low values
[28] = locus YAR019C, strain CDC15, hits give low values
[29] = locus YBL105C, strain PKC1, hits give low values
[30] = locus YBR135W, strain CKS1, hits give low values
[31] = locus YBR136W, strain MEC1, hits give low values
[32] = locus YBR160W, strain CDC28, hits give low values
[33] = locus YDL017W, strain CDC7, hits give low values
[34] = locus YDL028C, strain MPS1, hits give low values
[35] = locus YDL108W, strain KIN28, hits give low values
[36] = locus YDL132W, strain cdc53, hits give low values
[37] = locus YDL214C, strain PRR2, hits give low values
[38] = locus YDR052C, strain DBF4, hits give low values
[39] = locus YDR054C, strain cdc34, hits give low values
[40] = locus YDR226W, strain ADK1, hits give low values
[41] = locus YDR477W, strain SNF1, hits give low values
[42] = locus YER123W, strain YCK3, hits give low values
[43] = locus YER133W, strain GLC7, hits give low values
[44] = locus YFL009W, strain cdc4, hits give low values
[45] = locus YFL029C, strain CAK1, hits give low values
[46] = locus YFR003C, strain YPI1, hits give low values
[47] = locus YFR019W, strain FAB1, hits give low values
[48] = locus YFR028C, strain CDC14, hits give low values
[49] = locus YGR040W, strain KSS1, hits give low values
[50] = locus YGR052W, strain FMP48, hits give low values
[51] = locus YGR092W, strain DBF2, hits give low values
[52] = locus YHR079C, strain IRE1, hits give low values
[53] = locus YHR082C, strain KSP1, hits give low values
[54] = locus YHR205W, strain SCH9, hits give low values
[55] = locus YIL147C, strain SLN1, hits give low values
[56] = locus YJL095W, strain BCK1, hits give low values
[57] = locus YJL128C, strain PBS2, hits give low values
[58] = locus YJL157C, strain FAR1, hits give low values
[59] = locus YJR016C, strain ILV3, hits give low values
[60] = locus YJR066W, strain TOR1 (second series), hits give low values
[61] = locus YJR066W, strain TOR1, hits give low values
[62] = locus YKL048C, strain ELM1, hits give low values
[63] = locus YKL067W, strain YNK1, hits give low values
[64] = locus YKL101W, strain HSL1, hits give low values
[65] = locus YKL193C, strain SDS22, hits give low values
[66] = locus YKL203C, strain TOR2, hits give low values
[67] = locus YLR113W, strain HOG1, hits give low values
[68] = locus YLR133W, strain CKI1, hits give low values
[69] = locus YLR403W, strain SFP1, hits give low values
[70] = locus YML070W, strain DAK1, hits give low values
[71] = locus YMR001C, strain CDC5, hits give low values
[72] = locus YMR205C, strain PFK2 (second series), hits give low values
[73] = locus YMR277W, strain FCP1, hits give low values
[74] = locus YNL006W, strain LST8, hits give low values
[75] = locus YNL020C, strain ARK1, hits give low values
[76] = locus YNL161W, strain CBK1, hits give low values
[77] = locus YNL183C, strain NPR1, hits give low values
[78] = locus YNL207W, strain RIO2, hits give low values
[79] = locus YNL307C, strain MCK1 (second series), hits give low values
[80] = locus YOL078W, strain AVO1, hits give low values
[81] = locus YOL136C, strain PFK27, hits give low values
[82] = locus YOR061W, strain CKA2, hits give low values
[83] = locus YOR119C, strain RIO1, hits give low values
[84] = locus YOR231W, strain MKK1, hits give low values
[85] = locus YOR329C, strain SCD5, hits give low values
[86] = locus YPL031C, strain PHO85, hits give low values
[87] = locus YPL153C, strain RAD53, hits give low values
[88] = locus YPL204W, strain HRR25, hits give low values
[89] = locus YPL209C, strain IPL1, hits give low values
[90] = locus YPL256C, strain CLN2, hits give low values
[91] = locus YPR025C, strain CCL1, hits give low values
[92] = locus YPR106W, strain ISR1, hits give low values
[93] = locus YPR111W, strain DBF20, hits give low values
[94] = strain NNK1, hits give low values
[95] = strain TSCII, hits give low values

Measured: normalized growth

CC(=O)CC(C)=Nc1ccc(C(F)(F)F)cc1
inactive: [1] 0.989 | [2] 0.991 | [3] 0.994 | [4] 1.03 | [5] 0.908 | [6] 1.01 | [7] 0.981 | [8] 1.02 | [9] 1.08 | [10] 0.971 | [11] 0.995 | [12] 1.01 | [13] 1.05 | [14] 1.05 | [15] 1 | [16] 1.03 | [17] 1.04 | [18] 0.993 | [19] 1 | [20] 1.05 | [21] 0.985 | [22] 1.05 | [23] 1 | [24] 1.02 | [25] 0.939 | [26] 1.08 | [27] 0.969

N#CC(C#N)=NNc1cc(C(F)(F)F)ccc1OCC(F)(F)F
inactive: [28] 0.913 | [29] 0.927 | [30] 0.917 | [31] 0.894 | [32] 0.906 | [33] 0.953 | [34] 0.917 | [3] 0.911 | [35] 0.911 | [38] 0.913 | [39] 0.893 | [44] 0.919 | [45] 0.921 | [46] 0.975 | [48] 0.912 | [51] 0.818 | [52] 0.831 | [54] 0.814 | [55] 0.966 | [56] 0.533 | [57] 0.888 | [58] 0.814 | [59] 0.947 | [62] 0.88 | [63] 0.739 | [64] 0.787 | [65] 0.9 | [68] 0.868 | [69] 0.811 | [71] 0.9 | [72] 0.889 | [74] 0.976 | [75] 0.917 | [76] 0.899 | [78] 0.923 | [79] 0.734 | [80] 0.904 | [81] 0.693 | [82] 0.86 | [84] 0.782 | [85] 0.978 | [86] 0.703 | [87] 0.679 | [88] 0.688 | [89] 0.928 | [91] 0.923 | [92] 0.932 | [93] 0.895 | [94] 0.957
active: [36] 0.891 | [37] 0.611 | [40] 0.891 | [41] 0.572 | [42] 0.398 | [43] 0.459 | [47] 0.691 | [49] 0.611 | [50] 0.428 | [9] 0.445 | [53] 0.543 | [60] 0.437 | [61] 0.458 | [66] 0.71 | [67] 0.32 | [70] 0.623 | [73] 0.871 | [77] 0.329 | [83] 0.45 | [90] 0.33 | [95] 0.858

N#CC(C#N)=CNc1cc(C(F)(F)F)ccc1N1CCCCC1
inactive: [1] 0.995 | [2] 1 | [3] 0.991 | [4] 0.997 | [5] 0.973 | [6] 1 | [7] 0.987 | [8] 1 | [9] 0.936 | [10] 1.01 | [11] 1 | [12] 1 | [13] 0.966 | locus YKL190W, strain CNB1, hits give low values 1 | [14] 0.997 | [15] 1 | [16] 0.96 | [17] 1.04 | [18] 0.989 | [19] 1 | [20] 0.986 | locus YMR307W, strain GAS1, hits give low values 0.909 | [21] 1.01 | [22] 1 | [23] 0.992 | [24] 1.01 | locus YOL006C, strain TOP1, hits give low values 1.01 | [25] 0.989 | [26] 0.996 | [27] 0.915

CCOC(=O)C1C(c2ccc(Br)cc2)C(C(=O)OCC)C(O)(C(F)(F)F)NC1(O)C(F)(F)F (stereo not drawn)
inactive: [28] 0.999 | [29] 0.991 | [30] 1 | [31] 0.988 | [32] 0.999 | [33] 0.996 | [34] 0.999 | [3] 0.99 | [35] 1 | [36] 0.996 | [37] 0.961 | [38] 0.994 | [39] 0.992 | [40] 0.998 | [41] 0.994 | [42] 0.917 | [43] 0.969 | [44] 0.998 | [45] 0.994 | [46] 0.995 | [47] 0.878 | [48] 0.995 | [49] 0.99 | [50] 1 | [51] 0.993 | [9] 0.941 | [52] 0.981 | [53] 0.961 | [54] 0.91 | [55] 0.999 | [56] 0.97 | [57] 0.967 | [58] 0.975 | [59] 0.997 | [60] 0.943 | [61] 0.911 | [62] 0.986 | [63] 0.974 | [64] 1 | [65] 0.998 | [66] 1.03 | [67] 0.91 | [68] 0.97 | [69] 0.966 | [70] 0.956 | [71] 0.987 | [72] 0.988 | [73] 0.996 | [74] 0.999 | [75] 0.99 | [76] 0.999 | [77] 0.942 | [78] 0.996 | locus YNL222W, strain SSU72, hits give low values 0.999 | [79] 0.969 | [80] 1 | [81] 0.947 | [82] 0.995 | [83] 1.01 | [84] 0.984 | [85] 0.995 | [86] 0.999 | [87] 0.989 | [88] 0.985 | [89] 0.996 | [90] 0.9 | [91] 0.997 | [92] 0.99 | [93] 0.99 | [94] 0.992 | [95] 0.998
